Compound activity from PubChem BioAssay.
NADH enzymes: inhibitors of PK/LDH coupling enzymes, profiling panel, artefact control, biochemical, MLSMR library; coupled PK/LDH NADH assays, four targets; IC50, µM (series often up to 10 µM), without a hit: at the top dose inhibition; 65,000 tested, 0.02% active; AID 774, 2007;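 active = single-dose screening hits from any of four coupled enzyme assays that gave an IC50 when retested across doses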;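 also: the DPM-DC format reads NADH fluorescence rather than 340 nm absorbance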
Spn PMK inh: S. pneumoniae PMK inhibitors, primary screen, biochemical, mevalonate pathway, pilot trial included; phosphomevalonate kinase (Streptococcus pneumoniae D39); purified PMK, PK/LDH-coupled NADH absorbance 340 nm; inhibition, % at 10 µM; 65,000 tested, 0.49% active;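 active = top-ranked compounds by inhibition in the single 10 µM screen, taking a fixed number of the strongest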;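 also: 0% = full reaction with DMSO carrier and 100% = background rate without enzyme reaction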
Fluor 339 460: intrinsic fluorescence of library compounds, ex339/em460 – biochemical, MLSMR library, data from DPM-DC assay, artefact control, profiling panel | compound autofluorescence, ex339/em460 nm, NADH buffer; active compounds read high; 1 = no-compound wells, NADH background | fluorescence fold increase at 10 µM | 65,000 tested, 5.5% active;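 active = at 10 µM, mean starting fluorescence two-fold or more over control wells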;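 also: signal is the first read of a kinetic run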
DPM-DC inhibit: S. pneumoniae DPM-DC inhibitors, primary screen, biochemical, PK/LDH-coupled NADH fluorescence; calls only at 10 µM; 65,000 tested, 0.49% active; AID 556, 2006; purified DPM-DC; diphosphomevalonate decarboxylase (Streptococcus pneumoniae D39);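 active = the 320 compounds with the highest percent inhibition in the single-dose primary screen, excluding strongly autofluorescent ones, cut at about 32% in these data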;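 also: kinetic rate of NADH fluorescence loss reporting ADP formed by the decarboxylase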
MK inhibit: S. pneumoniae MK inhibitors, primary screen, biochemical, PK/LDH-coupled NADH absorbance. mevalonate kinase [Streptococcus pneumoniae D39]. purified MK, PK/LDH-coupled NADH absorbance 340 nm. inhibition, % at 10 µM. 65,000 tested, 0.48% active. AID 555, 2006;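 active = ranked among the strongest by inhibition in the single 10 µM screen, a fixed top-ranked set picked for dose follow-up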
An asterisk follows results filed as active; i = inactive; / = no result given. Rows were chosen to be rich in hits. Some 6.6% of all compounds tested hit in one or more screens of this group.

SMILES	NADH enzymes	Spn PMK inh	Fluor 339 460	DPM-DC inhibit	MK inhibit
CCOC(=O)C(Oc1ccc(=O)n(-c2ccccc2)n1)C(C)=O (stereo unspecified)	11%	7	1.1	i	25
COc1ccc(C(=O)N2CCN=C2SCc2cccnc2)cc1OC	3%	0	1.1	i	8
COc1ccc2[nH]c(=O)c(CN(CCc3ccccc3)Cc3nnnn3CC3CCCO3)cc2c1 (stereo unspecified)	10%	12	2.5*	i	2
COc1ccc(S(=O)(=O)c2ccc(OC)c(OC)c2)cc1OC	6%	9	1	i	6
CCOc1ccccc1C1C(C(N)=O)=C(C)Nc2nc(CCCO)nn21 (stereo unspecified)	3%	4	1.1	i	6
COc1ccc(N(CC(=O)NCc2ccco2)S(=O)(=O)c2ccc(OC)c(OC)c2)cc1	0%	0	1.1	i	0
COc1cc(-c2nc3ccccn3c2NCC2CCCO2)ccc1O (stereo unspecified)	8%	15	3.7*	/	0
COc1ccc(-n2nc(C(=O)NCC(=O)NCC3CCCO3)c3ccccc3c2=O)c(OC)c1 (stereo unspecified)	3%	3	1.1	i	5
CC(=O)Oc1cc2oc(=O)cc(C)c2cc1OC(C)=O	9%	7	2.2*	/	11
COc1ccc(-c2nc3ccccc3c(=O)n2CCN2CCOCC2)cc1	3%	4	1.1	i	6
COc1cccc(-n2nnnc2SCC(=O)c2cc(OC)ccc2OC)c1	7%	1	2.4*	i	5
CC(C)C(c1nnnn1CCc1ccccc1)N1CCOCC1 (stereo unspecified)	0%	0	1.1	i	0
CC1(C)Cc2c(C#N)c(SCCC#N)nc(N3CCOCC3)c2CS1	1%	4	1	i	0
CN(C)CCNC(=O)COc1cccc(Cl)c1	8%	10	1.1	i	14
COCCn1c(=N)c(C(=O)NCCc2ccc(OC)cc2)cc2c(=O)n3cccc(C)c3nc21	10%	8	2.7*	i	9
CC(C)N(C(=O)Nc1ccc2nccnc2c1)C(C)C	3%	0	2.2*	/	5
O=C(Nc1ccc(-c2nc3ccccc3o2)c(O)c1)c1cc(-n2cnnc2)ccc1Cl	9%	6	3.9*	/	12
O=C(NCc1ccco1)c1cnn2c(C(F)(F)F)cc(-c3cccs3)nc12	8%	7	2.3*	i	10
Cc1cc(C)c2c(=O)n(CC(=O)NCCCN3CCOCC3)sc2n1	10%	10	1.2	i	23
CC(C)Cn1c(N)c(S(=O)(=O)c2cccs2)c2nc3ccccc3nc21	9%	12	3.9*	/	6
CCOc1ccc(CN2CCN(c3cc(C)nc4c5c(C)cc(C)nc5nn34)CC2)cc1	2%	4	3.1*	/	6
O=C(COc1ccc(-n2cnnn2)cc1)NCCc1ccc(F)cc1	5%	10	1.3	i	2
Cc1n[nH]c(C)c1-c1nc2ccccc2[nH]1	4%	10	1	i	3
Cn1cnnc1SCC(=O)c1cc2ccccc2oc1=O	8%	6	1	i	7
COc1ccc2[nH]c(=O)c(CN(Cc3ccco3)Cc3nnnn3Cc3ccccc3)cc2c1	7%	5	2.3*	i	9
SMILES	NADH enzymes	Spn PMK inh	Fluor 339 460	DPM-DC inhibit	MK inhibit
Cc1cc2n(n1)C(c1c[nH]c3ccccc13)Nc1ccccc1-2 (stereo unspecified)	7%	0	2.4*	i	0
CCCCn1c2c(c(=O)n(C)c1=O)C(c1ccc(OC)cc1)N1CCCCCC1=N2 (stereo unspecified)	5%	11	1.3	i	0
COCCNc1oc(-c2ccc(C)cc2)nc1C#N	3%	7	2.5*	/	0
O=C(O)CCS(=O)(=O)Cc1ccccc1F	9%	27*	1.1	i	1
CCCn1nc(NC(=O)c2ccncc2)c2cc3ccccc3nc21	4%	9	1.2	i	4
COC(=O)c1ccc(C(=O)OC)c(NS(C)(=O)=O)c1	5%	0	1.2	i	13
COc1cc(C(=O)Nc2ccc(-c3nc4cc(C)ccc4o3)c(O)c2)cc(OC)c1OC	2%	3	4.7*	/	0
CCn1c2ccccc2c2nc3ccccc3nc21	3%	0	2	/	6
C=CCn1c(=N)c(C(=O)OCC)cc2c(=O)n3cccc(C)c3nc21	0%	0	2.3*	/	0
O=C(NC1CCCCC1)N(Cc1cc2cc3c(cc2[nH]c1=O)OCCO3)CC1CCCO1 (stereo unspecified)	10%	11	4.5*	/	9
O=C(NCc1cn2ccccc2n1)c1ccc(Br)o1	4%	8	1.1	i	3
CN(C)CCNc1oc(COc2ccc(-c3ccccc3)cc2)nc1C#N	6%	7	1.1	i	10
COc1ccccc1CNC(=O)CSc1nc2nc(C)cc(C)n2n1	7%	20	1	i	2
CN(C)C(=O)COc1ccc2ccc(=O)oc2c1	6%	4	2.2*	/	7
O=C(Nn1cnnc1)c1ccccc1CCc1ccccc1	8%	10	1.1	i	4
O=c1oc2ccccc2cc1-c1nc2ccccc2o1	14%	24	2.1*	/	3
CCN1C(=O)c2cccc3c(S(=O)(=O)Nc4ccccc4OC)ccc1c23	4%	5	1.2	i	1
O=C(CSc1nc2ccccc2[nH]1)N1CCCCC1	2%	6	1	i	6
COC(=O)CSc1nc2cc(OC)ccc2cc1C#N	7%	2	2.3*	i	4
Cc1sc2ncnc(-n3cnc4ccccc43)c2c1C	6%	5	2*	i	9
O=C(O)c1cnn2c(C(F)(F)F)cc(-c3ccco3)nc12	1%	0	1.2	i	4
CCc1cc(C(=O)Cc2nc3ccccc3[nH]2)c(O)cc1O	16%	12	2.3*	i	10
Nc1ccc2[nH]ncc2c1	4%	5	2.3*	/	5
COC(=O)C1C(=O)c2c(n[nH]c2C)CC1(C)C (stereo unspecified)	3%	1	1.1	i	5
COc1cc2c(C#N)c(N3CCOCC3)nc(N)c2c(N)n1	2%	13	3.4*	/	0
COc1ccc(-n2c(=O)c3c4c(sc3n(CC(=O)NCc3ccco3)c2=O)CCC4)c(OC)c1	22%	3	1.1	i	63*
